This note sets out measurements from PubChem BioAssay (NCATS).

Molecules are shown by their SMILES. Results filed as inconclusive are left out. A call without a number means that no potency is given here. Calls of active or inactive are those of the source. Calls come from the whole dose curve; as a rule, active = well fitted inhibition curve with a large enough effect; inconclusive = small, poorly fitted or top-dose-only effect; inactive = flat fitted curve, though single readings scatter.

One experiment has as its system CP192. Kind of experiment: qHTS profiling for inhibitors of Plasmodium falciparum proliferation (AID 504749). Note: nearly all actives have a fitted effect of over 60% in size. The following applies: P. falciparum in erythrocytes, SYBR Green DNA, 72 h; series mostly up to 28.7 µM. Put shortly:
(§1)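 SYBR Green fluorescence (ex 485 nm, em 535 nm) reports parasite DNA after 72 h compound exposure of infected red cells at 0.3% parasitemia, 2.5% hematocrit; signal normalized to 0.29 uM artemisinin and vehicle wells.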
For orientation: Quantitative high-throughput screening tests each substance at several concentrations.
In the case of `CCN(CC)C(=O)c1cccnc1`, the Potency entry was “inactive”.

As to `CNC(=O)C[C@@H](N)C(=O)N[C@@H](C(=O)N[C@@H]1C(=O)N2[C@@H]1SC(C)(C)[C@@H]2C(=O)O)c1ccc(O)cc1`, the Potency entry is “inactive”.

With `CCCCCCCCCCCCCCCCCC(=O)OCC(C)O` (stereo not drawn), the Potency result is “inactive”.

On to `NC(=S)NS(=O)(=O)c1ccc(N)cc1`, for which the Potency result is “inactive”.

With `N=C(N)n1cccn1`, the Potency result is “inactive”.

Turning to `Nc1ncnc2c1ncn2CCOCP(=O)(O)O`, the Potency result is “inactive”.

On to `CCC(C(=O)NC(N)=O)c1ccccc1` (stereo not drawn), for which the Potency entry was “inactive”.

Turning to `CC(C)CCC[C@@H](C)[C@H]1CC[C@H]2[C@@H]3CC=C4C[C@@H](O)CC[C@]4(C)[C@H]3CC[C@]12C`, the Potency entry is “inactive”.

Turning to `CC1=CCC2CC1C2(C)C` (stereo not drawn), the Potency entry is “inactive”.

As to `NC(N)=O`, the Potency entry was “inactive”.

Take `Cc1ncc(C[n+]2csc(CCOP(=O)(O)OP(=O)(O)O)c2C)c(N)n1`: the Potency entry was “inactive”.

Turning to `Nc1nc(=O)n([C@@H]2CS[C@H](CO)O2)cc1F`, the Potency entry is “inactive”.

Regarding `CCOC(=O)[C@@H](N)CS`, the Potency result is “inactive”.

With `OCC(O)CO`, the Potency result is “inactive”.

As to `O=C1c2ccccc2C(=O)C1c1ccc(F)cc1`, the Potency entry is “inactive”.

Consider `O=C(O)COc1ccccc1/C=N/NC(=O)c1ccncc1`, for which the Potency result is “inactive”.

With `Cc1cccc(C)c1NC(=O)C1CCCCN1C` (stereo not drawn), the Potency result was “inactive”.

Take `CCC(C)[C@@H](N)C(=O)O` (stereo partly drawn): the Potency entry is “inactive”.

In the case of `CC(C)(Oc1ccc(C2CCCc3ccccc32)cc1)C(=O)O` (stereo not drawn), the Potency result was “inactive”.

With `CC(CC=O)CCCC(C)(C)O` (stereo not drawn), the Potency result is “inactive”.

As to `S=C1SCN(Cc2ccccc2)CN1Cc1ccccc1`, the Potency result was “inactive”.

As to `CC(C)Cc1ccc([C@@H](C)C(=O)NS(C)(=O)=O)cc1`, the Potency result was “inactive”.

Take `COc1cc2c(cc1OC)[C@@H](Cc1cc(OC)c(OC)c(OC)c1)[N+](C)(CCCOC(=O)CC/C=C/CCC(=O)OCCC[N+]1(C)CCc3cc(OC)c(OC)cc3[C@H]1Cc1cc(OC)c(OC)c(OC)c1)CC2` (stereo partly drawn): the Potency entry was “inactive”.

As for `COC(=O)CCC[N+](C)(C)C`, the Potency result is “inactive”.

Regarding `[O]=[Bi][O][Bi]=[O]`, the Potency entry was “inactive”.

Take `C[C@]12CC[C@@H]3c4ccc(OC(=O)c5ccccc5)cc4CC[C@H]3[C@@H]1CC[C@@H]2O`: the Potency entry was “inactive”.

Turning to `Cc1ccc(C(C)(C)c2ccc(C)cc2)cc1`, the Potency entry is “inactive”.

As for `FC(F)OC(Cl)C(F)(F)F` (stereo not drawn), the Potency result was “inactive”.

`CC(CCc1ccc(O)cc1)NCC(O)c1ccc(O)cc1` (stereo not drawn): the Potency result is “inactive”.

`CC1=C(/C=C/C(C)=C/C=C/C(C)=C/C(=O)Oc2c(C)c(C)c3c(c2C)CC[C@@](C)(CCC[C@H](C)CCC[C@H](C)CCCC(C)C)O3)C(C)(C)CCC1`: the Potency result was “inactive”.

On to `O=P(O)(O)OP(=O)(O)OP(=O)(O)O`, for which the Potency result was “inactive”.

As for `CO/N=C(\C(=O)N[C@@H]1C(=O)N2C(C(=O)[O-])=C(C[n+]3cccc4c3CCC4)CS[C@H]12)c1csc(N)n1`, the Potency result was “inactive”.

Turning to `CCCCCCCCCCCC(=O)OCC(O)CO` (stereo not drawn), the Potency result is “inactive”.

On to `CS(=O)(=O)OCC(O)C(O)COS(C)(=O)=O` (stereo not drawn), for which the Potency entry is “inactive”.

For the compound `CC1=CC(=O)NS(=O)(=O)O1`, the Potency entry was “inactive”.

In the case of `O=C(O)CCCC/C=C(\c1ccccc1)c1cccnc1`, the Potency entry is “inactive”.

Turning to `CCN(CC)C(=S)S`, the Potency result is “inactive”.

For the compound `C[Se]CC[C@H](N)C(=O)O`, the Potency result is “inactive”.

As for `CC(C)[C@H](N)C(=O)OCC(CO)OCn1cnc2c(=O)[nH]c(N)nc21` (stereo partly drawn), the Potency entry is “inactive”.

A further experiment concerns CP194. The experiment is described as above. The conditions noted are these: P. falciparum in erythrocytes, SYBR Green DNA, 72 h; series mostly up to 28.7 µM. The essentials:
as §1
As to `CCN(CC)C(=O)c1cccnc1`, the Potency entry is “inactive”.

Take `CNC(=O)C[C@@H](N)C(=O)N[C@@H](C(=O)N[C@@H]1C(=O)N2[C@@H]1SC(C)(C)[C@@H]2C(=O)O)c1ccc(O)cc1`: the Potency result is “inactive”.

Take `CCCCCCCCCCCCCCCCCC(=O)OCC(C)O` (stereo not drawn): the Potency entry was “inactive”.

For the compound `NC(=S)NS(=O)(=O)c1ccc(N)cc1`, the Potency result was “inactive”.

As for `N=C(N)n1cccn1`, the Potency result was “inactive”.

As for `Nc1ncnc2c1ncn2CCOCP(=O)(O)O`, the Potency result is “inactive”.

Turning to `CCC(C(=O)NC(N)=O)c1ccccc1` (stereo not drawn), the Potency entry is “inactive”.

`CC(C)CCC[C@@H](C)[C@H]1CC[C@H]2[C@@H]3CC=C4C[C@@H](O)CC[C@]4(C)[C@H]3CC[C@]12C`: the Potency entry is “inactive”.

Regarding `CC1=CCC2CC1C2(C)C` (stereo not drawn), the Potency entry is “inactive”.

As for `NC(N)=O`, the Potency result was “inactive”.

Consider `Cc1ncc(C[n+]2csc(CCOP(=O)(O)OP(=O)(O)O)c2C)c(N)n1`, for which the Potency entry is “inactive”.

As to `Nc1nc(=O)n([C@@H]2CS[C@H](CO)O2)cc1F`, the Potency result was “inactive”.

Take `CCOC(=O)[C@@H](N)CS`: the Potency entry was “inactive”.

Take `OCC(O)CO`: the Potency result was “inactive”.

Turning to `O=C1c2ccccc2C(=O)C1c1ccc(F)cc1`, the Potency result was “inactive”.

Consider `O=C(O)COc1ccccc1/C=N/NC(=O)c1ccncc1`, for which the Potency result is “inactive”.

As to `Cc1cccc(C)c1NC(=O)C1CCCCN1C` (stereo not drawn), the Potency result is “inactive”.

Take `CCC(C)[C@@H](N)C(=O)O` (stereo partly drawn): the Potency result was “inactive”.

For the compound `CC(C)(Oc1ccc(C2CCCc3ccccc32)cc1)C(=O)O` (stereo not drawn), the Potency entry was “inactive”.

As for `CC(CC=O)CCCC(C)(C)O` (stereo not drawn), the Potency result is “inactive”.

As for `S=C1SCN(Cc2ccccc2)CN1Cc1ccccc1`, the Potency entry is “inactive”.

As for `CC(C)Cc1ccc([C@@H](C)C(=O)NS(C)(=O)=O)cc1`, the Potency result is “inactive”.

For `COc1cc2c(cc1OC)[C@@H](Cc1cc(OC)c(OC)c(OC)c1)[N+](C)(CCCOC(=O)CC/C=C/CCC(=O)OCCC[N+]1(C)CCc3cc(OC)c(OC)cc3[C@H]1Cc1cc(OC)c(OC)c(OC)c1)CC2` (stereo partly drawn), the Potency result is “inactive”.

For the compound `COC(=O)CCC[N+](C)(C)C`, the Potency entry was “inactive”.

`[O]=[Bi][O][Bi]=[O]`: the Potency entry was “inactive”.

As to `C[C@]12CC[C@@H]3c4ccc(OC(=O)c5ccccc5)cc4CC[C@H]3[C@@H]1CC[C@@H]2O`, the Potency result is “inactive”.

For the compound `Cc1ccc(C(C)(C)c2ccc(C)cc2)cc1`, the Potency result is “inactive”.

As for `FC(F)OC(Cl)C(F)(F)F` (stereo not drawn), the Potency entry is “inactive”.

On to `CC(CCc1ccc(O)cc1)NCC(O)c1ccc(O)cc1` (stereo not drawn), for which the Potency result is “inactive”.

For the compound `CC1=C(/C=C/C(C)=C/C=C/C(C)=C/C(=O)Oc2c(C)c(C)c3c(c2C)CC[C@@](C)(CCC[C@H](C)CCC[C@H](C)CCCC(C)C)O3)C(C)(C)CCC1`, the Potency result was “inactive”.

As to `O=P(O)(O)OP(=O)(O)OP(=O)(O)O`, the Potency entry is “inactive”.

Take `CO/N=C(\C(=O)N[C@@H]1C(=O)N2C(C(=O)[O-])=C(C[n+]3cccc4c3CCC4)CS[C@H]12)c1csc(N)n1`: the Potency entry was “inactive”.

As for `CCCCCCCCCCCC(=O)OCC(O)CO` (stereo not drawn), the Potency entry is “inactive”.

For the compound `CS(=O)(=O)OCC(O)C(O)COS(C)(=O)=O` (stereo not drawn), the Potency result was “inactive”.

`CC1=CC(=O)NS(=O)(=O)O1`: the Potency entry is “inactive”.

As for `O=C(O)CCCC/C=C(\c1ccccc1)c1cccnc1`, the Potency entry is “inactive”.

As to `CCN(CC)C(=S)S`, the Potency entry was “inactive”.

In the case of `C[Se]CC[C@H](N)C(=O)O`, the Potency result is “inactive”.

On to `CC(C)[C@H](N)C(=O)OCC(CO)OCn1cnc2c(=O)[nH]c(N)nc21` (stereo partly drawn), for which the Potency entry is “inactive”.
